GRK2 aptamer HTS – human GRK2 inhibition via aptamer displacement | P25098 | bead flow cytometry, FAM-aptamer displacement from GRK2 | inhibition of aptamer binding, % at 10 µM | actives 0.59% (n = 330,000) | AID 488847;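 active = inhibition of aptamer binding above 40%, roughly 3 SD of noise, on plates passing a quality check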;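 also: median bead fluorescence of bound FAM aptamer so fluorescent compounds give negative values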
NTR1 agonist – NTR1 (human) agonism | P30989 | NTR1-U2OS beta-arrestin-GFP spot imaging, agonist mode | activation, % at 20 µM | actives 0.17% (n = 330,000) | AID 493036;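 active = activation at or above 40% of the spot to cytoplasm intensity ratio, with at least 20 cells analyzed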;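 also: 0% = DMSO without peptide and 100% = 100 nM NTR1 peptide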
Target sequence (P30989 whole entry, looked up): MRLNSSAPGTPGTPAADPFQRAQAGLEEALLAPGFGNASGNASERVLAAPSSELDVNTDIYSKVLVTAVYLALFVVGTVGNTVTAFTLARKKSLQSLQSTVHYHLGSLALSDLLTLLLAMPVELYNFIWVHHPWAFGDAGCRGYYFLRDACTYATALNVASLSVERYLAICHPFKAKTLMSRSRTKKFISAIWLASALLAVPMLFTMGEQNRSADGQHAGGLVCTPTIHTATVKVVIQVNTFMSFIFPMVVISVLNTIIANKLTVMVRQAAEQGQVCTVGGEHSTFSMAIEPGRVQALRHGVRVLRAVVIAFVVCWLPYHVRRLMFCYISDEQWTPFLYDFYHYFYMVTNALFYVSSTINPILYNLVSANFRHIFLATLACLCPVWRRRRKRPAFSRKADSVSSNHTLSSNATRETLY
MIN6 prolif-1 – inducers of beta-cell replication in MIN6 cells. MIN6 cells proliferation, ATPlite luminescence, 48 h; cells starved in 0.2% serum; 100% = growth in 10% serum. proliferation, % at 10 µM. actives 0.29% (n = 330,000). AID 2380;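 active = compounds whose signal lies at least 3.5 SD above the mean of all wells on their plate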;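 also: 0% = DMSO-treated cells in low-serum medium and 100% = 10% serum control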
Platelet DG rel – platelet dense granule release activity; human platelet-rich plasma, SFLLRN dense granule ATP release, luminescence; actives 0.22% (n = 300,000); inhibition, %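 (compounds screened at 7.5 µM in platelet-rich plasma)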;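 active = mean replicate score, as percent of positive control, at or above 50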
MIN6 prolif-2 – MIN6 beta-cell replication induction, confirmed; proliferation increase, % at 50 µM; shares compounds with MIN6 prolif-1; MIN6 beta-cell proliferation, ATPlite luminescence, 48 h; cells kept in 0.2% serum; scaled between 0.2% and 10% serum; 920 tested, under 10 active; AID 463095;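 active = proliferation increase above 40% at any of the four tested concentrations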
The depositor's hits bear a star. An excerpt weighted towards active compounds, which were near 1.2% of everything screened.

Screening O=C(/C=C/c1ccc(O)cc1)c1ccccc1 returned GRK2 aptamer HTS 0, NTR1 agonist 4, MIN6 prolif-1 -7 and Platelet DG rel 72*.
O=C(N/N=C/c1ccccn1)c1ccc2nc[nH]c2c1 was read as GRK2 aptamer HTS 3, NTR1 agonist -1, MIN6 prolif-1 7.8*, Platelet DG rel 0 and MIN6 prolif-2 1.
Screening Cc1cc(Br)c(NC(=O)COC(=O)C2CCCCC2)c(Br)c1 returned GRK2 aptamer HTS 2, NTR1 agonist 0, MIN6 prolif-1 11* and MIN6 prolif-2 -6.
`CCn1c(O)c(N=Nc2ccc3ccccc3n2)c2ccccc21` gave GRK2 aptamer HTS 1, NTR1 agonist 6, MIN6 prolif-1 -4 and Platelet DG rel 16.
Screening O=C(O)c1ccc(COc2cccc(CO)c2)cc1 returned GRK2 aptamer HTS 0, NTR1 agonist 0, MIN6 prolif-1 -2 and Platelet DG rel 75*.
Screening CSc1ncc(Cl)c(C(=O)NCc2cccnc2)n1 returned GRK2 aptamer HTS 4, NTR1 agonist -1, MIN6 prolif-1 0 and Platelet DG rel 0.
For CC(C)n1c(N2CCN(C(=O)NCc3ccccc3)CC2)nc2ccccc21 the results were GRK2 aptamer HTS 2, NTR1 agonist -1, MIN6 prolif-1 8.4*, Platelet DG rel 1 and MIN6 prolif-2 -3.
Screening O=C(COC(=O)c1cc2ccccc2o1)NCc1ccco1 returned GRK2 aptamer HTS 0, NTR1 agonist -2 and MIN6 prolif-1 -2.
For N#Cc1cccc(NC(=O)CNc2cc(S(=O)(=O)N3CCOCC3)ccc2N2CCCC2)c1 the results were NTR1 agonist 0 and MIN6 prolif-1 -1.
COCCNC(=O)c1ccc(C)cc1C was read as GRK2 aptamer HTS 0, NTR1 agonist 0, MIN6 prolif-1 7.9*, Platelet DG rel -1 and MIN6 prolif-2 1.
For O=C(N/N=C/c1ccncc1)c1nc(-c2ccccc2)n2c1CCCCC2 the results were GRK2 aptamer HTS 3, NTR1 agonist -1, MIN6 prolif-1 8.3*, Platelet DG rel -15 and MIN6 prolif-2 2.
Screening C/C=C(/C)C(=O)Nc1cccc(C2=NOC3(C2)C[C@H](C(N)=O)N(C(=O)c2ccc(Cl)cc2)C3)c1 (some centres not stated) returned GRK2 aptamer HTS 2, NTR1 agonist 8, MIN6 prolif-1 -5 and Platelet DG rel -1.
`COc1ccc(CCn2c(=N)c(S(=O)(=O)c3ccc(C)cc3)cc3c(=O)n4ccccc4nc32)cc1` gave GRK2 aptamer HTS 0, NTR1 agonist 2, MIN6 prolif-1 13*, Platelet DG rel 9 and MIN6 prolif-2 -3.
Screening COC(=O)c1ccccc1NC(=O)CSc1ccc(C)cc1 returned GRK2 aptamer HTS 1, NTR1 agonist 3, MIN6 prolif-1 7.3*, Platelet DG rel -2 and MIN6 prolif-2 -6.
For COC(=O)[C@H](CCSC)NC(=O)NCc1ccc(S(N)(=O)=O)cc1 the results were GRK2 aptamer HTS 0, NTR1 agonist 0, MIN6 prolif-1 8.2*, Platelet DG rel -3 and MIN6 prolif-2 -3.
Screening CCOC(=O)c1ccccc1OCc1cc(/C=N/n2cncn2)ccc1OC returned GRK2 aptamer HTS 1, NTR1 agonist 3, MIN6 prolif-1 7.8*, Platelet DG rel 0 and MIN6 prolif-2 2.
For Brc1nnc2n1-c1ccccc1Sc1ccccc1-2 the results were GRK2 aptamer HTS 2, NTR1 agonist 0, MIN6 prolif-1 5.6*, Platelet DG rel 1 and MIN6 prolif-2 -6.
Screening COc1ccc([C@H]2CC(=O)C=C(c3ccc4ncccc4c3)C2)cc1OC returned GRK2 aptamer HTS 0, NTR1 agonist 0 and MIN6 prolif-1 -1.
CN(Cc1cccc(Cl)c1Cl)C(=O)CCNC(=O)c1ccco1 was read as GRK2 aptamer HTS 0, NTR1 agonist -1 and MIN6 prolif-1 0.
Screening CC(C)[C@H](NS(=O)(=O)c1ccc(Cl)cc1)C(=O)OCC(=O)c1c(N)n(C)c(=O)n(C)c1=O returned GRK2 aptamer HTS 1, NTR1 agonist 3 and MIN6 prolif-1 0.
For Cc1ccc(NC(=O)C(C)OC(=O)Cn2[nH]c(=O)c3ccccc3c2=O)cc1 (configuration not stated) the results were GRK2 aptamer HTS 2, NTR1 agonist 0, MIN6 prolif-1 -2 and Platelet DG rel 2.

Screens: PubChem BioAssay, several laboratories
